# From ChEMBL document CHEMBL2218924, “A broad activity screen in support of a chemogenomic map for kinase signalling research and drug discovery” (Biochem J, 2013)
# Tests used:
# [1] = biological target: T1, Mitogen-activated protein kinase kinase kinase 7 (Homo sapiens) (UniProt O43318); details: at 1 µM
# T1 sequence (whole entry): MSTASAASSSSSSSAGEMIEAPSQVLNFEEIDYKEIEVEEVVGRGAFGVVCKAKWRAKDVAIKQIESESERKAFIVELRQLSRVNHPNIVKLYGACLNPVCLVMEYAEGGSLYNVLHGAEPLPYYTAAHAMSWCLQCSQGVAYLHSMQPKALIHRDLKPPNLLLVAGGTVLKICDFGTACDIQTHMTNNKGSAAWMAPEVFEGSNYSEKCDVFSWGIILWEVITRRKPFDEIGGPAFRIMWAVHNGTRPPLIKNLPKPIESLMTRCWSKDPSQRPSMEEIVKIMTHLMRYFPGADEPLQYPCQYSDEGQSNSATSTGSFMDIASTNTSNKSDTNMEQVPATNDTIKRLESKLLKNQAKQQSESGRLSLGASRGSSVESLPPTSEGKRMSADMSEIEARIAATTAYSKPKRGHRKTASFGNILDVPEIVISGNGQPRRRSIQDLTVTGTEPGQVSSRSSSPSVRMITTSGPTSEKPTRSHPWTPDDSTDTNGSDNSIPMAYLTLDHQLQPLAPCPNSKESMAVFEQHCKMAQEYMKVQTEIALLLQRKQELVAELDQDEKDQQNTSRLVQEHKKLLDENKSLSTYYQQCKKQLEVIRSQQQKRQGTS
# [2] = biological target: T1, Mitogen-activated protein kinase kinase kinase 7 (Homo sapiens); details: at 10 µM
# [3] = biological target: T2, Serine/threonine-protein kinase TAO2 (Homo sapiens) (UniProt Q9UL54); details: at 1 µM
# T2 sequence (whole entry): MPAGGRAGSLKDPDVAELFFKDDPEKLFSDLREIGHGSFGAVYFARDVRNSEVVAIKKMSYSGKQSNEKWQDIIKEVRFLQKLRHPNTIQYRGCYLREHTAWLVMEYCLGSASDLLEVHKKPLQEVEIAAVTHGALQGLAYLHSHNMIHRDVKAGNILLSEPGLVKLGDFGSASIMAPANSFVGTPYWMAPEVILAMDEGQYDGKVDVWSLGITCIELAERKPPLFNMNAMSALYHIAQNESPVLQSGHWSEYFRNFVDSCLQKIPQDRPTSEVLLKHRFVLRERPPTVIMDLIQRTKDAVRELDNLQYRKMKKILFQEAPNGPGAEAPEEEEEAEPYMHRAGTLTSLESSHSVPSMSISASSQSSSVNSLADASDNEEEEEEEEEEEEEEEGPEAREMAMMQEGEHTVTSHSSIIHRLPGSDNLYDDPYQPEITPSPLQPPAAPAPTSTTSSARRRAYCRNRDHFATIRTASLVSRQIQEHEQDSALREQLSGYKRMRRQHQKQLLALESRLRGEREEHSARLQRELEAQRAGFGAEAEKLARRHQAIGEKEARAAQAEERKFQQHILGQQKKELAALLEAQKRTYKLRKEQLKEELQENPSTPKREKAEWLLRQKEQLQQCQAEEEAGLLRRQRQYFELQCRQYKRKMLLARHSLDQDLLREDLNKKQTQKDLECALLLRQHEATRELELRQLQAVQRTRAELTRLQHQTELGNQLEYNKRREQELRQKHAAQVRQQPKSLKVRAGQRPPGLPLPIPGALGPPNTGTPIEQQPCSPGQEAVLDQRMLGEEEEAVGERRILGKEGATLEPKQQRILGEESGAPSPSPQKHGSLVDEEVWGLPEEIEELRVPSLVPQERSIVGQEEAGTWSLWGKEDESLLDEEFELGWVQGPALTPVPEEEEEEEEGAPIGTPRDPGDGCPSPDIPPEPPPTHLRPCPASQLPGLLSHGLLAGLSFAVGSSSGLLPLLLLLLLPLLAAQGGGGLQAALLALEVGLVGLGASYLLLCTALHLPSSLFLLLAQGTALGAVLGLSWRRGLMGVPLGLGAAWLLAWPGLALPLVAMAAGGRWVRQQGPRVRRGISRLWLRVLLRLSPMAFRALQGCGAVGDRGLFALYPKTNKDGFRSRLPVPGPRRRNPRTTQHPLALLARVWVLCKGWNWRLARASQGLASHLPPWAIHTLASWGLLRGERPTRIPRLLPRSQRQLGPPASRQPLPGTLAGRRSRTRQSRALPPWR
# [4] = biological target: T2, Serine/threonine-protein kinase TAO2 (Homo sapiens); details: at 10 µM
# [5] = biological target: T3, Serine/threonine-protein kinase TBK1 (Homo sapiens) (UniProt Q9UHD2); details: at 1 µM
# T3 sequence (whole entry): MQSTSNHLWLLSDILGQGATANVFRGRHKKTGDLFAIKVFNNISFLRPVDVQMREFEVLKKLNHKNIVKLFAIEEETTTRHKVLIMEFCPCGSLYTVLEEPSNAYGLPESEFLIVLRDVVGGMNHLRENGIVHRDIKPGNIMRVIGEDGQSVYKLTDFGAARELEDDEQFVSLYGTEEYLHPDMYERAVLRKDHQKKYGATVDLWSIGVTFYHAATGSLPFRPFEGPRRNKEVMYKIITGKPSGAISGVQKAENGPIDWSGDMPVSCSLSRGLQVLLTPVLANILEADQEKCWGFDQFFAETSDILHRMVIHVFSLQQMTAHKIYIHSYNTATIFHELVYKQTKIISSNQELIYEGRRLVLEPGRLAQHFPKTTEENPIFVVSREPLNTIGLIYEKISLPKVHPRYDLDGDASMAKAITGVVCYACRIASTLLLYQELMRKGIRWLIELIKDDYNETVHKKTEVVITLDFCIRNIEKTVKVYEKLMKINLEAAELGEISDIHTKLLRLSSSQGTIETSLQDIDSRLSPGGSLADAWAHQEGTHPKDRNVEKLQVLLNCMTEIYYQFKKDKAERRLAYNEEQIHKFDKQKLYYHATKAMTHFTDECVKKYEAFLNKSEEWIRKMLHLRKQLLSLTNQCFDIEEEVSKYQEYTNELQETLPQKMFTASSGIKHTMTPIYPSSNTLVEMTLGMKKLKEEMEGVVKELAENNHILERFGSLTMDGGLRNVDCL
# [6] = biological target: T3, Serine/threonine-protein kinase TBK1 (Homo sapiens); details: at 10 µM
# [7] = biological target: T4, TGF-beta receptor type-1 (Homo sapiens) (UniProt P36897); details: at 1 µM
# T4 sequence (whole entry): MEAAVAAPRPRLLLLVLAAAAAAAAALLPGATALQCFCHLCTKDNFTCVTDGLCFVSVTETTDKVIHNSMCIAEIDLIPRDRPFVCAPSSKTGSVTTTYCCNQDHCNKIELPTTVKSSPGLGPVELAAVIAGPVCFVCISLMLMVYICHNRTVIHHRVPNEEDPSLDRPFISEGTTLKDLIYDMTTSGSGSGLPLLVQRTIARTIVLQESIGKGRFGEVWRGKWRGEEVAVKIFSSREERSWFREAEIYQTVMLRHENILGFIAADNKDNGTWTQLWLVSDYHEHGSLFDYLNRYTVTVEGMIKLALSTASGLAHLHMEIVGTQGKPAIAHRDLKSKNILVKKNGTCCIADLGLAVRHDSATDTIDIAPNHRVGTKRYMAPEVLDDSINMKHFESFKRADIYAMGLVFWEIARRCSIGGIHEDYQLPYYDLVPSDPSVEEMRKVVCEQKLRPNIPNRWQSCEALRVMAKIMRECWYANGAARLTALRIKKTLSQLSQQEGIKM
# [8] = biological target: T4, TGF-beta receptor type-1 (Homo sapiens); details: at 10 µM
structure (smiles),measurement,setting,value
CC(C)N(CCC(=O)c1ccc2ccccc2c1)Cc1ccccc1,residual activity,[1],87%
same,residual activity,[2],86%
same,residual activity,[3],100%
same,residual activity,[4],88%
same,residual activity,[5],52%
same,residual activity,[6],51%
same,residual activity,[7],76%
same,residual activity,[8],74%
